TbPYK inhibitor – blocks Trypanosoma brucei pyruvate kinase | Q57TT1 | TbPYK enzyme, Kinase-Glo Plus ATP luminescence, 45 min | Potency, µM (titrated, usually from 76.8 µM), without a hit: top-dose activity, negative = inhibition, hits mostly inhibitors | hit rate 0.12% among 410,000 | AID 624173; note: potency is the fitted concentration of half-maximal effect; % is set by controls: 0 for no effect and ±100 for the full control effect; nearly all actives have a fitted effect of over 50% in size
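Enzyme and substrate buffer are dispensed first and compound is pin-transferred. ADP at 130 uM final then starts the reaction, which runs 45 min at room temperature. Detection reagent is added for 10 min before luminescence is imaged.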
Sm TGR block – blocks Schistosoma mansoni thioredoxin glutathione reductase; Q962Y6; purified TGR, DTNB reduction, TNB absorbance 405 nm; Potency, µM (highest dose often 114 µM), for inactives: top-dose activity change, negative = inhibition, most hits filed as inhibitors; hit rate 3% among 360,000; AID 485364; note: potency is the fitted concentration of half-maximal effect; % is set by controls: 0 for no effect and ±100 for the full control effect; nearly all actives have a fitted effect of over 60% in size
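First, TGR (20 nM dispensed) and NADPH were mixed with compound. Second, a 15 min room-temperature incubation followed. Third, further NADPH and then DTNB were added to start the reaction. Finally, TNB absorbance was monitored kinetically.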
FBPA Giardia inh – inhibitors of Giardia lamblia fructose-1,6-bisphosphate aldolase | A8B2U2 | purified Giardia FBPA | Potency, µM (doses to about 59.6 µM), inactives show top-dose activity, negative = inhibition, hits mostly inhibitors | hit rate 0.71% among 290,000 | AID 2451; note: potency is the fitted concentration of half-maximal effect; % is set by controls: 0 for no effect and ±100 for the full control effect; nearly all actives have a fitted effect of over 55% in size
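40 nM FBPA preincubated 10 min at RT with compound (up to 57.5 uM final), then substrate plus GAPDH/TPI/NAD/arsenate coupling and diaphorase/resazurin added. Fluorescence read after 20 min at RT, 525/598 nm.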
Shiga inhibitor – blocks Shiga toxin action in Vero cells; Vero cells, Shiga toxin protein synthesis inhibition reporter; inhibition, % at 38.7 µM; hit rate 9.2% among 290,000; in the data active = inhibition mostly above about 28%, no sharp cut-off; inactive = mostly below about 43%; note: 0% is about no effect
CHX counter – affects cycloheximide protein synthesis inhibition readout, counter-screen | cell reporter, cycloheximide protein synthesis inhibition counterscreen | max response, % | hit rate 12% among 300,000; in the data active = max response mostly above about 13%, no sharp cut-off; inactive = mostly below about 14%; note: read at 38.3 µM for the half of the compounds with a filed dose; 0% is about no effect
LmPK inh – blocks Leishmania mexicana pyruvate kinase activity; AID 1721; hit rate 0.37% among 290,000; Q27686; purified LmPK, Kinase-Glo ATP luminescence, 1 h; Potency, µM (doses to about 57.5 µM), for inactives: top-dose activity change, negative = inhibition, hits mostly inhibitors; note: potency is the fitted concentration of half-maximal effect; % is set by controls: 0 for no effect and ±100 for the full control effect
Target sequence (Q27686 whole entry, looked up): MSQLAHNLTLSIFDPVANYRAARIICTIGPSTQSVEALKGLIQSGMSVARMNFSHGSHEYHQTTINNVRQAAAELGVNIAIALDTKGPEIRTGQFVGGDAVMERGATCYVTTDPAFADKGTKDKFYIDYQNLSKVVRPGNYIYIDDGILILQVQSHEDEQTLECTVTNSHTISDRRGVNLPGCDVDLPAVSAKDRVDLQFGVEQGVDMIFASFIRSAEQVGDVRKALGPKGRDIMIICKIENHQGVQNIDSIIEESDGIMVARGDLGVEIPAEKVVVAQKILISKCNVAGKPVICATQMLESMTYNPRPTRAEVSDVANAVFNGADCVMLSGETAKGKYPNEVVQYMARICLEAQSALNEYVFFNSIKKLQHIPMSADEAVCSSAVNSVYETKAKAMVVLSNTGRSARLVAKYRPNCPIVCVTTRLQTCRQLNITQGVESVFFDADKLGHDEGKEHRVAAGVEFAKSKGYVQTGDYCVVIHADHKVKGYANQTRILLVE
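Purified LmPK (0.1 nM) with 0.5 mM PEP and 0.1 mM ADP in imidazole buffer pH 7.2 with MgCl2/KCl, 1 h at room temperature. ATP formed was read by luciferase luminescence and normalized to no-enzyme and uninhibited controls.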
* = called active by the depositor; ? = inconclusive; . = no result given; [ ] = remark or other dose. Only a selection was taken, and hits are over-represented in it overall. Unless noted, calls come from the whole dose curve; as a rule, active = well fitted curve in the direction sought with a large enough effect; inconclusive = small, poorly fitted or top-dose-only effect, or another doubt; inactive = no such curve, though single readings can be large; an effect the other way counts as inactive or inconclusive.

SMILES	TbPYK inhibitor	Sm TGR block	FBPA Giardia inh	Shiga inhibitor	CHX counter	LmPK inh
CC(=O)c1cccc(NC(=O)c2cccc(NC(=O)c3ccco3)c2)c1	0.2%	-18.7%	0.3%	.	4.2	-1.8%
O=C(Nc1cc(Cl)ccc1Cl)Nn1cnnc1	-3.6%	-4.9%	-5.9%	-11.5	-2.8	-2.2%
Brc1ccc(-c2cn3nc4c(nc3n2)CCCC4)cc1	-1.0%	?	-29.2%	121.5*	45.8*	?
C/C(CC(=O)Nc1ccc(N(C)C)cc1)=N\NC(=O)c1ccc([N+](=O)[O-])cc1	-5.5%	?	-2.8%	33.1	17.9*	-3.8%
Cc1cccc(Nc2nnc(SCc3cn4ccsc4n3)s2)c1	-6.2%	9.0%	-0.8%	22.1	20.4*	-17.3%
CCCn1c2ccccc2c2cnn(CC(=O)NCCc3cc(OC)ccc3OC)c(=O)c21	-1.9%	-1.9%	.	.	.	.
NC(Cc1ccccc1)c1csc(Nc2ccc(C(=O)c3ccccc3)cc2)n1 (stereo not drawn)	1.1%	.	.	.	.	.
Cc1ccc(-n2ncc3c(N4CCN(Cc5ccccc5)CC4)ncnc32)cc1	-7.6%	-0.1%	.	.	.	.
O=C(c1cc2cc(Cl)ccc2[nH]1)N1CCN(c2ccc(F)cc2)CC1	2.7%	0.7%	1.5%	-2.8	-5.1	10.3%
CN(CC(=O)NCc1ccco1)S(=O)(=O)c1ccc2c(c1)n(C)c(=O)c(=O)n2C	-6.7%	39.8µM*	-0.5%	19.7	-0.8	0.2%
CCCCOc1cccc(C(=O)N(Cc2ccc(N(C)C)cc2)C2CCS(=O)(=O)C2)c1 (stereo not drawn)	-5.9%	6.6%	.	.	.	.
Cc1ccc(/C=N/NC(=O)c2cccs2)o1	-5.9%	-13.5%	-2.1%	161.7*	40.5*	-9.6%
O=C(NC(=S)NCCO)c1sc2ccccc2c1Cl	2.7%	-0.3%	-21.5%	111.3*	51.3*	-2.6%
COc1ccc(CC(=O)N/N=C(\C)CC(=O)Nc2ccc(N(C)C)cc2)cc1	-5.8%	1.7%	12.3%	15.5	-2.5	-0.7%
O=C(COc1ccc2ccccc2c1Br)Nc1ncn[nH]1	-3.7%	0.0%	1.1%	76.0*	31.9*	-0.6%
Cc1ccc(OCCn2c(C3CC(=O)N(Cc4ccc(F)cc4)C3)nc3ccccc32)c(C)c1 (stereo not drawn)	2.0%	-13.4%	.	.	.	.
CNc1ccccc(C(=O)/C=C/c2ccccc2OC)c1=O	-21.7%	2.82µM*	11.2µM*	55.0*	30.6*	2.0%
Cn1c(=O)c2c(SCc3ccccc3)nc(-c3ccco3)nc2n(C)c1=O	.	-12.2%	0.4%	-3.3	0.9	4.9%
O=C(Nc1ccc(F)c(Cl)c1)c1cccnc1	-16.8%	-18.7%	4.3%	7.0	13.7*	-2.5%
C=Cc1ccc(C(=O)N2CCCC(Nc3ccc4c(c3)OCCO4)C2)cc1 (stereo not drawn)	?	-48.9%	-23.7%	14.6	12.3*	0.3%
CC(=O)c1cc2c(cc1NC(=O)c1ccco1)OCCO2	4.3%	2.0%	-5.4%	15.2	9.9	-0.4%
CCCCC(=O)NCc1ccccc1Cl	4.6%	.	17.3%	52.4	23.2*	-0.4%
C=CCSc1ncc(C(=O)OCC)c(N)n1	-2.6%	5.4%	2.2%	51.1*	40.5*	-5.6%
N#Cc1ccc(CS(=O)(=O)c2nnnn2-c2ccccc2)cc1	.	.	0.1%	.	.	.
COc1ccc(C2=CC(c3sccc3C)n3nnnc3N2)cc1 (stereo not drawn)	-17.7%	35.5µM*	-12.9%	109.3*	40.0*	4.2%
SMILES	TbPYK inhibitor	Sm TGR block	FBPA Giardia inh	Shiga inhibitor	CHX counter	LmPK inh
CCc1ccc(-c2nc(CN3CCCC(C(=O)N4CCN(c5cc(Cl)ccc5C)CC4)C3)c(C)o2)cc1 (stereo not drawn)	1.0%	-8.8%	.	.	.	.
COc1ccc(N2C(=O)c3cccc4cccc(c34)C2=O)cc1	0.7%	4.3%	1.6%	-5.6	-3.0	-2.4%
COc1cccc(NC(=S)NCc2cccs2)c1	0.5%	-21.3%	-2.1%	42.8*	3.2	2.1%
COCCn1c(C)cc(C(=O)COc2ncnc3ccc(Br)cc23)c1C	-10.1%	0.0%	6.1%	33.6	5.9	-1.0%
Cc1ccc(C2=NCCn3nc4cc([N+](=O)[O-])ccc4c32)cc1	-11.6%	39.8µM*	.	.	.	.
COc1ccc(CC(=O)Nc2ccc(-c3nc4cc(C)ccc4o3)c(O)c2)cc1OC	2.4%	1.8%	7.6%	70.4	32.7*	-5.8%
CCOC(=O)C1(Cc2cccc(Cl)c2)CCCN(C(=O)c2cc(CC)on2)C1 (stereo not drawn)	7.8%	5.8%	.	62.4*	42.5*	-7.7%
O=C(CN1C(=O)/C(=C/c2ccccc2F)Sc2ccccc21)NCC1CCCO1 (stereo not drawn)	-0.4%	-0.2%	.	9.8	2.3	-0.9%
CCOC(=O)c1c(C)[nH]c(C)c1S(=O)(=O)N1CCCC(C(=O)Nc2cccc(CC)c2)C1 (stereo not drawn)	-3.6%	3.0%	.	.	.	.
c1ccc(CSc2ncnc3c2oc2ccccc23)cc1	4.7%	.	.	.	.	.
C/C=C\C=C/C(=O)Nc1cccc(C2=NOC3(C2)C[C@@H](C(N)=O)N(C(=O)/C=C/CC)C3)c1 (stereo partly drawn)	3.6%	1.78µM*	-19.2%	2.2	-0.8	3.4%
Oc1ccc(NCc2ccccc2OCc2ccc(Cl)cc2)cc1	4.0%	44.7µM*	.	.	.	.
CCCSc1ccc(C(=O)Nc2ccc(F)cc2F)cn1	-1.0%	1.0%	2.6%	30.0	29.7*	-15.2%
CCC(CC)C(=O)NCCc1cc2cc(C)c(C)cc2[nH]c1=O	-0.3%	4.8%	-0.6%	-1.1	-1.6	-1.5%
COc1cccc(-c2noc(C3CCCN(C(=O)c4ccccc4OC)C3)n2)c1 (stereo not drawn)	0.4%	5.2%	9.2%	47.8*	52.1*	-0.6%
COc1cccc(NC(=O)N2CCOCC2)c1	-8.3%	2.2%	-8.3%	-3.1	-4.6	-3.8%
NC(Cc1ccc(F)cc1)c1csc(Nc2nccc(C(F)(F)F)n2)n1 (stereo not drawn)	-9.9%	.	.	.	.	.
Cc1cccc(C(=O)NC(=S)Nc2ccccc2C(F)(F)F)c1	-3.7%	-30.9%	-4.3%	35.7	9.2	2.7%
O=C(CSC1=Nc2ccccc2N=C(c2ccc(F)cc2)C1)Nc1cc(F)ccc1F	-4.0%	-1.7%	.	.	.	.
O=C(Nc1cccc(F)c1)Nc1ccnn1C1CCN(C(=O)c2ccccn2)CC1	-7.9%	9.9%	.	42.1*	23.0*	-4.3%
CCN1C(=O)C2(C(C#N)=C(N)Oc3n[nH]c(-c4ccccc4)c32)c2ccccc21 (stereo not drawn)	-5.8%	-10.1%	-4.9%	-19.8	-2.1	6.7%
O=C1CCCCN1CCCC(=O)N1CCCC(Nc2ccc(F)c(F)c2)C1 (stereo not drawn)	0.4%	-23.2%	.	-31.2	7.5	-7.9%
O=C(Nc1ccc(C(=O)N2CCCCC2)cc1)c1cccs1	-17.7%	0.4%	-2.0%	68.3*	18.9*	-17.1%
COc1cccc(NC(=O)c2ccc(NC(C)=O)cc2)c1	5.6%	-3.1%	-5.7%	20.5	33.4*	-16.4%
O=C(Nc1ccc(Oc2ccc(NC(=O)c3ccco3)c(NC(=O)c3ccco3)c2)cc1)c1ccco1	-7.8%	-20.8%	-0.9%	14.8	9.5	1.2%
COc1ccc(OC)c(-c2nnc(-c3ccc(C)o3)o2)c1	-5.9%	?	-2.1%	74.7	35.9*	-5.4%
